The structures appear in SMILES notation. Where a name gives a salt, the structure may show the parent alone. ± gives the standard deviation.

For this assay, the system named is THP-1 macrophages infected with Mycobacterium tuberculosis H37Rv. The assay can be described thus: intracellular M.tb growth inhibition relative to DMSO (0) and 4 uM bedaquiline (100); higher = stronger inhibition of intracellular bacterial growth. The note with it: 10 µM; 4 days. On the procedure: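 OICR kinase inhibitor library screened in duplicate at 10 uM against THP-1 macrophages (PMA-differentiated) infected with M. tuberculosis H37Rv-pTEC27 (tdTomato RFP), 4 days at 37 C. Rows with complete host cell loss (placeholder inhibition 0, cell loss 100) were removed.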
Take `COc1cc(OC)c(C=C2C(=O)Nc3ccccc32)c(OC)c1`: the “intracellular M.tb growth inhibition” value came to 4.9 ± 6.5%. As for `CN1CCC(COc2cnc(-c3cccc(Cn4nc(-c5cccc(C#N)c5)ccc4=O)c3)nc2)CC1`, the figure is 48.3 ± 68%; as for `Cc1cccc(-c2nn(C(=S)Nc3ccccc3)cc2-c2ccnc3ccccc23)n1`, 17.7 ± 18%. Next, `COc1nccc(-c2c(-c3ccc(F)cc3)ncn2C2CCNCC2)n1`: -58.3 ± 93%.

`O=C1Nc2ccc(I)cc2/C1=C/c1cc(Br)c(O)c(Br)c1`: the “intracellular M.tb growth inhibition” value came to 9.15 ± 48%.

`O=C1NC(=O)/C(=C/c2ccc3c(c2)OC(F)(F)O3)S1`: the “intracellular M.tb growth inhibition” value came out at 42.5 ± 35%. Take `COc1cc2nccc(Oc3ccc(NC(=O)Nc4cc(C)on4)c(Cl)c3)c2cc1OC`: the “intracellular M.tb growth inhibition” value was -5.89 ± 83%.

Turning to `O=c1c(O)c(-c2ccc(O)c(O)c2)oc2cc(O)cc(O)c12` [Quercetin], the “intracellular M.tb growth inhibition” value was -5.54 ± 46%.

Take `C=CC(=O)Nc1cccc(Oc2nc(Nc3ccc(N4CCN(C)CC4)cc3OC)ncc2Cl)c1`: the “intracellular M.tb growth inhibition” value was -39 ± 120%. Next, `COc1cc2ncnc(Nc3cccc(Cl)c3)c2cc1OC` [Tyrphostin AG 1478 mesylate]: 2.11 ± 14%; `Cc1ccc(NC(=O)c2cccc(N(C)C)c2)cc1NC(=O)c1ccc(O)cc1`: 36 ± 37%. Regarding `CC(=O)c1ccc(N2CCOCC2)cc1O`, the “intracellular M.tb growth inhibition” value was -148 ± 170%.

Turning to `CCn1c(-c2nonc2N)nc2c(C#CC(C)(C)O)ncc(OC[C@H]3CCCNC3)c21`, the “intracellular M.tb growth inhibition” value is -124 ± 170%. As for `Cc1ccc(F)c(NC(=O)Nc2ccc(-c3cccc4[nH]nc(N)c34)cc2)c1`, the figure is -14.6 ± 21%; as for `Cc1cc(C(C)Nc2ccccc2)c2nc(N3CCOCC3)cc(=O)n2c1` (stereo not given), -38.7 ± 24%; as for `COc1cccc(-c2cc(=O)c3ccccc3o2)c1N`, 27.4 ± 15%. As to `C[C@]1(O)C[C@@H](c2nc(-c3ccc4ccc(-c5ccccc5)nc4c3)c3c(N)nccn32)C1`, the “intracellular M.tb growth inhibition” value was found to be 39.2 ± 24%.

`CC1=C(C(=O)Nc2cc3cn[nH]c3cc2F)C(c2ccc(C(F)(F)F)cc2)CC(=O)N1` (stereo not given): the “intracellular M.tb growth inhibition” value is -101 ± 100%. As for `Cc1cccc(-c2[nH]c(C(C)(C)C)nc2-c2ccc3c(c2)OCO3)n1`, the figure is -67.3 ± 53%; as for `O=C(Nc1nc2ccccc2n1CCN1CCOCC1)c1cccc([N+](=O)[O-])c1` [IRAK-1/4 Inhibitor I], 13.1 ± 7.2%; as for `CN1C(=O)C(Cc2c[nH]c3ccccc23)NC1=S` (stereo not given) [Necrostatin-1], -8.08 ± 36%.

With `NC1(c2ccc(-c3nc4ccn5c(=O)[nH]nc5c4cc3-c3ccccc3)cc2)CCC1`, the “intracellular M.tb growth inhibition” value was -62.1 ± 130%. Turning to `O=C(NC1CCNCC1)c1n[nH]cc1NC(=O)c1c(Cl)cccc1Cl`, the “intracellular M.tb growth inhibition” value turned out to be 29.6 ± 42%. Next, `C#Cc1cccc(Nc2ncnc3cc(OCCOC)c(OCCOC)cc23)c1` [Erlotinib HCl]: -17.4 ± 52%; `Nc1ncnc(Nc2ccc(OCc3ccccc3)c(Cl)c2)c1/C=N/OCCN1CCOCC1`: 55.9 ± 12%; `CN(C)C/C=C/C(=O)Nc1cc2c(Nc3ccc(F)c(Cl)c3)ncnc2cc1O[C@H]1CCOC1`: 18.3 ± 3%. Turning to `O=C(O)c1ccc2c3c1cccc3c(=O)n1c3ccccc3nc21` [STO-609 acetic acid], the “intracellular M.tb growth inhibition” value was -29.1 ± 36%. Regarding `COc1cc2/c(=N/c3ccc(Br)cc3F)nc[nH]c2cc1OCC1CCN(C)CC1` [Vandetanib], the “intracellular M.tb growth inhibition” value stood at 64.1 ± 6.5%. As for `COc1cc(Nc2ncc(F)c(Nc3ccc4c(n3)N(COP(=O)(O)O)C(=O)C(C)(C)O4)n2)cc(OC)c1OC`, the figure is 11 ± 16%; as for `CC[C@H](Nc1ncnc2[nH]cnc12)c1nc2cccc(F)c2c(=O)n1-c1ccccc1`, -236 ± 290%. Turning to `COc1cc2ncnc(Nc3ccc(O)cc3)c2cc1OC` [Janex-1], the “intracellular M.tb growth inhibition” value was -138 ± 210%. Next, `COc1cc(F)c(F)c(Nc2ccc(I)cc2F)c1NS(=O)(=O)C1(C[C@H](O)CO)CC1`: 44.7 ± 27%. For `Cc1cc(F)c(Nc2ncnc3cc(OCc4ccccc4)ccc23)cc1O`, the “intracellular M.tb growth inhibition” value was determined as 38.8 ± 33%. As for `NC(=O)Nc1sc(-c2ccc(F)cc2)cc1C(N)=O`, the figure is -19 ± 13%. As for `N#C/C(=C(/N)Sc1ccc(N)cc1)c1ccccc1C(F)(F)F`, the figure is 5.44 ± 36%.

The values are drawn from the supplement of paper PMC7530171.
